Hits are enriched below; roughly 4.8% of the tested compounds scored in any of these assays.
APP 5'UTR act – activators of APP 5'UTR luciferase reporter, primary screen, SH-SY5Y cells. SH-SY5Y APP 5'UTR luciferase reporter, luminescence; zero percent = DMSO vehicle wells. activation, % at 2 µM. actives 1% (n = 190,000);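 active means activation above a set limit, based on mean plus 3 SD of controls, cut at about 140% in these data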
Wee1 degr inh – Wee1 degradation inhibitors, primary screen, cell-based, HeLa, Wee1K328M-luciferase, luminescence | actives 1.2% (n = 220,000) | reporter increase, % at 5 µM | HeLa Luc-Wee1K328M stability; 100% = proteasome inhibitor MG132 effect | Wee1-like protein kinase (Homo sapiens), P30291;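 active means activation above the mean of all tested compounds plus 3 SD, set per screening run, cut at about 8.8% in these data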;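 further: cells exposed to compound for 20 h before luminescence read; 0% = DMSO alone and 100% = MG132 at 30 µM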
NF-kB neuron act – activators of NF-kB expression in neurons, primary screen, cell-based, HTS; human neuronal cells, NF-kB reporter expression; hits give high values; fold change at 12.5 µM; actives 1.6% (n = 190,000); AID 1239, 2008; in the data active means fold change above about 3.3
Hsp70 act – Hsp70 transcriptional activators, primary screen, cell-based, HeLa, Hsp70 promoter luciferase, luminescence, 10 µM; HeLa Hsp70 promoter luciferase reporter; scaled: vehicle 0, proteasome-inhibitor control 100%; activation, % at 10 µM; actives 0.04% (n = 200,000); AID 1203, 2008;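 active means activation above the mean across all tested compounds plus 3 SD, cutoff set per campaign, cut at about 5.5% in these data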;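 further: 100% = MG132 at 30 µM as the positive control and 0% = DMSO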
APP 5UTR inh – inhibitors of APP translation via 5'UTR reporter, primary screen, APP 5'UTR luciferase, SH-SY5Y cells; inhibition, % at 2 µM; SH-SY5Y APP 5'UTR-luciferase reporter, luminescence; actives 0.82% (n = 190,000);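 active means inhibition above a set limit, derived from the sample mean plus 3 SD, cut at about 45% in these data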
STAT1 activator – STAT1 signaling activators, primary screen, cell-based, HTS, luciferase reporter. NIH 3T3 STAT1-luciferase reporter, IFN-gamma, luminescence; 100% = IFN-gamma alone, no compound. actives 2.6% (n = 200,000). activation (% of control), % at 5.5 µM;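 active means activation above the screen-wide mean activation plus 3 SD, cut at about 130% in these data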;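 further: raw ratio to IFN-gamma control signal so 100% means no change and 0% no light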
Active calls of the source: *; x = no result given.

SMILES	APP 5'UTR act	Wee1 degr inh	NF-kB neuron act	Hsp70 act	APP 5UTR inh	STAT1 activator
CSc1ccccc1NC(=O)C(=O)c1c[nH]c2ccccc12	34	2	1.5	0	-34	149*
COc1ccc(NC(=O)Nc2cccs2)cc1Cl	75	-1	1.6	0	-75	130*
CCCc1c(C(=O)OCC)[nH]c2c1C(=O)CCC2	-2	-1	1.1	0	2	98
CCc1cccc(NC(=O)Nc2cccs2)c1	43	4	1.7	1	-43	133*
Cc1ccc(NC(=O)C2=C(O)CCn3c2nc2ccccc23)cc1	-12	-2	0.93	0	12	111
Cc1ccc2nc(N3CC(=O)Nc4ccccc43)nc(-c3ccccc3)c2c1	-7	9.6*	1.1	0	7	97
COc1ccc(NC(=O)CSc2ncc(-c3ccc(F)cc3)n2Cc2ccco2)cc1	4	1	1.2	0	-4	89
CC1C/C(=N/NC(=O)c2ccc(CSc3nc4ccccc4[nH]3)cc2)CC(C)(C)C1 (centres undefined)	9	5	1.1	0	-9	113
COc1ccccc1-[n+]1c(C)cc(/C=C2\Sc3ccccc3N2C)cc1C	x	3	x	x	x	x
c1ccc(CCNc2ncnc3c2cnn3-c2ccccc2)cc1	135	5	6.5*	0	-135	140*
CCCC(=O)N1CCc2cc(-c3nc(N)sc3C)ccc21	42	0	2	0	-42	137*
N=C1C(c2ccccc2)=C(O)CN1c1cccc(S(=O)(=O)NCc2ccco2)c1	x	9.2*	x	x	x	x
Cn1c(=Nc2ccccc2)sc2ccccc21	17	7	1.5	0	-18	109
CN(C)c1ccc(/C=C/c2ccc3c4ccccc4ccc3[n+]2-c2ccccc2)cc1	-83	-4	0.36	0	83*	56
CCC(=NCCc1c(C)[nH]c2ccc(OC(F)(F)F)cc12)C1=C(O)CC(c2ccccc2)CC1=O (centres undefined)	-78	-2	1.4	0	78*	107
CC(=O)c1cccc(NC(=O)/C=C/c2ccc([N+](=O)[O-])s2)c1	-81	3	1.2	0	81*	88
Clc1ccccc1Cn1nnc(-c2cccs2)n1	41	6	1.8	1	-41	143*
CC(C)C1COC(c2cccc3ccccc23)=N1 (centres undefined)	103	8	3.7*	0	-103	143*
Cc1cccc(-n2ncc3c(NCc4ccco4)ncnc32)c1	49	6	2.6	0	-49	130*
COc1cc2c(-c3ccccc3O)nc3c(c(C)nn3-c3ccccc3)c2cc1OC	-12	-3	1.2	0	12	98
Cc1ccnc2ccc(-c3nc4ccccc4o3)cc12	20	1	1.9	0	-20	136*
c1c2c(cc3sc(N4CCCCC4)nc13)OCO2	206*	5	3.8*	0	-206	90
CCOC(=O)/C(N=Nc1ccc2c(c1)OCO2)=C(\C)O	116	0	1.6	0	-116	137*
Cc1nnc(NC(=O)c2nn(CC(C)C)c(=O)c3ccccc23)s1	22	10*	1.2	0	-22	91
COc1ccc2cc3cc(C(=O)NCCN4CCc5ccccc5C4)sc3nc2c1	27	-2	1.2	0	-27	114
SMILES	APP 5'UTR act	Wee1 degr inh	NF-kB neuron act	Hsp70 act	APP 5UTR inh	STAT1 activator
CC(C)(C)c1ccc(-c2nc(C#N)c(NCCCn3ccnc3)o2)cc1	x	1	x	x	x	x
Cc1ccsc1/C=C1\CCC(C2CCCC2)C1=O (centres undefined)	202*	6	5.9*	0	-202	140*
COc1ccc(OC)c(CCNC(=O)Cn2sc3nc(C)cc(C)c3c2=O)c1	5	-1	1.2	1	-5	102
COc1ccc(OCCCSc2ncccn2)cc1	63	1	2	0	-63	142*
Cc1ccc(N=Nc2c(N)[nH]n3c(=O)cc(C)nc23)cc1	-2	-2	2	0	2	109
O=C(Nc1nc2ccc(F)cc2s1)C1CCCO1 (centres undefined)	106	1	3.9*	0	-106	146*
O=c1c(-c2ccc3c(c2)OCCO3)coc2cc(OC3OC(CO)C(O)C(O)C3O)ccc12 (centres undefined)	159*	-2	x	x	-159	x
Cn1ncc(Cl)c1C(=O)Nc1nc2ccc(Cl)cc2s1	99	-1	2.4	0	-99	150*
Cc1cc(C)nc(SC2=CS(=O)(=O)c3ccccc32)n1	-8	0	1	0	8	78
O=C(Cc1ccccc1)N/N=C/c1ccc2c(c1)OCO2	84	-1	2	0	-84	120
CN(C)c1ccc(/C=N/NC(=O)CNC(=O)c2ccco2)cc1	-6	-1	1	0	6	114
O=C(N/C(=C/c1cccnc1)C(=O)N1CCOCC1)c1ccccc1F	x	0	x	x	x	x
O=[N+]([O-])c1ccc2oc(-c3ccccc3)nc2c1	112	1	4.2*	0	-112	145*
Cc1sc(=NC(=O)c2ccco2)n(C)c1-c1ccccc1	131	6	5.1*	0	-131	110
COc1ccc(-c2cc(-c3n[nH]c(=S)n3-c3cc(OC)ccc3OC)[nH]n2)cc1	-22	-1	0.99	0	22	96
CCOC(=O)C1CCN(S(=O)(=O)c2ccc(OCC)cc2)CC1	14	-1	1.1	0	-14	96
Cn1ccnc1SCC(=O)c1ccc2ccccc2c1	164*	0	3	0	-164	146*
O=C(CCC(=O)c1cccs1)c1cccs1	131	-1	5.2*	0	-131	130*
Cc1ccc(CN2CCN(Cc3ccccc3C(F)(F)F)CC2)cc1	-2	-2	1	0	2	96
CCC(=O)Nc1ccc(NC(=O)C23CC4CC(CC(C4)C2)C3)cn1	9	-2	1.7	0	-9	103
O=C(c1ccc(C(F)(F)F)cc1)C1CCCN(C(=O)CN2CCCC2=O)C1 (centres undefined)	20	0	1.6	0	-20	105
CCN1CCN(c2ccc(NC(=O)c3cccc(F)c3)cc2Cl)CC1	91	-1	2.1	1	-91	136*
O=C(Nc1nc2c(s1)CCc1ccccc1-2)c1cccs1	44	-1	1.5	0	-44	109
COc1cc(/C=N\NC(=O)c2cccc(Cl)c2)ccc1Oc1ccc([N+](=O)[O-])cn1	x	0	x	x	x	x
O=C(CSc1nc2c([nH]c3ccccc32)c(=O)n1-c1ccccc1)N1CCOCC1	-15	-2	1.1	0	15	101

Assay outcomes from PubChem.
